The values below come from PubChem BioAssay (EPA / NIEHS).

Inconclusive results are not listed. Activity calls are given as the source filed them. How the source made its calls: active means hit-call score of the fitted dose curve at least 0.9, where 1 is the maximum; inconclusive means response in the unintended direction; inactive means score below 0.9.

human Serotonin, 5-Hydroxytryptamine Receptor 7 (5HT7), HTR7 (gene 3363), sequence (P34969 whole entry, looked up): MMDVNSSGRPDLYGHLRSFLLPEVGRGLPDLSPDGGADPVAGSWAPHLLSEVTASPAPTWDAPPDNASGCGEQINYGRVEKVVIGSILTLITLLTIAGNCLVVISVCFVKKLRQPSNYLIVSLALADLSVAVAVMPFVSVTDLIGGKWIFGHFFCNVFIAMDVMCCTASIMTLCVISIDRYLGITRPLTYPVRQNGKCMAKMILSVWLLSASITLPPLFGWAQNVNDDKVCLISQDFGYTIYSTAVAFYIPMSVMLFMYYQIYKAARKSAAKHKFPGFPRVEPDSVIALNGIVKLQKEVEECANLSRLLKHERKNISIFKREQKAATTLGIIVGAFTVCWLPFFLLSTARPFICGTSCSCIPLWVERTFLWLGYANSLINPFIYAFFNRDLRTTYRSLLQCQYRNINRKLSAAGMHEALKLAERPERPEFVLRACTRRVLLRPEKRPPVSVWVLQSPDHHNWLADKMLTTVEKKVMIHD

The experiment addresses human Serotonin, 5-Hydroxytryptamine Receptor 7 (5HT7), HTR7 (gene 3363) (UniProt P34969). Briefly: NVS_GPCR_h5HT7: NovaScreen (NVS) G Protein-Coupled Receptor Assay for human Serotonin, 5-Hydroxytryptamine Receptor 7 (5HT7) (AID 2283255). On the procedure:
NVS_GPCR_h5HT7 is a biochemical, single-readout assay that uses extracted gene-proteins from CHO in a cell-free assay. Measurements were taken 1 hour after chemical dosing in a 96-well plate.NVS_GPCR_h5HT7 is one of one assay component(s) measured or calculated from the NVS_GPCR_h5HT7 assay. It is designed to make measurements of radioligand binding, a form of binding reporter, as detected with scintillation counting signals by Filter-based radiodetection technology.Data from the assay component NVS_GPCR_h5HT7 was analyzed into 1 assay endpoint. This assay endpoint, NVS_GPCR_h5HT7, was analyzed in the positive analysis fitting direction relative to DMSO as the negative control and baseline of activity. Using a type of binding reporter, loss-of-signal activity can be used to understand changes in the binding as they relate to the gene HTR7. Furthermore, this assay endpoint can be referred to as a primary readout, because the performed assay has only produced 1 assay endpoint. To generalize the intended target to other relatable targets, this assay endpoint is annotated to the gpcr intended target family, where the subfamily is rhodopsin-like receptor.
Binding assays used specific radioligands (tritiated, iodinated) with non-radioactive competitive displacement ligands in agonist or antagonist protocols (as indicated) and various reference compounds and inhibitors to titrate specific binding to receptors and transporters. Most enzyme assays (CYPs, kinases, phosphatases, proteases, HDACs) used recombinant protein and specific substrates (fluorescence mostly, some colorimetric and radioactive) and inhibitors, followed by a biochemical separation of substrate and product. All assays for the biochemical HTS were initially run in duplicate at a single concentration (10 uM for CYP450 assays and 25 uM for all others). […] Each assay was run with positive and negative controls, and concurrent controls on every plate. The follow-up (secondary) screen tested active chemical-pairs in concentration series, as well as a few additional assays not tested in the primary screen, some selected negative inactives, and several cases re-run in the concentration series for confirmatory purposes.
In the case of `CCCOc1sc(C(=O)N2CCC(c3cc(CN)ccc3F)CC2)c(C)c1Br`, the AC50 was 5.09 µM (active).

For the molecule `CC[C@H](c1ccc(O)cc1)[C@@H](CC)c1ccc(O)cc1`, the call was inactive. For the molecule `CN1CCN(c2ccccc2/C=C2\SCCN(c3ccc(Cl)c(Cl)c3)C2=O)CC1`, the AC50 was 0.0142 µM (active). Regarding `CC#C[C@]1(O)CC[C@H]2[C@@H]3CCC4=CC(=O)CCC4=C3[C@@H](c3ccc(N(C)C)cc3)C[C@@]21C`, the AC50 is 23.7 µM (active). `O=C(O)Cc1cc(I)c(Oc2cc(I)c(O)c(I)c2)c(I)c1`: the AC50 is 5.26 µM (active). Same read-out and setting: as for `NC(=O)N(O)[C@@H]1C=C[C@H](Oc2cccc(Oc3ccc(F)cc3)c2)C1`, the figure is 12.8 µM (active). For the molecule `Cc1oc(-c2ccccc2)nc1CCOc1ccc(C[C@H](Nc2ccccc2C(=O)c2ccccc2)C(=O)O)cc1`, the molecule was called inactive.

On to `O=C(OCCOCCOC(=O)c1ccccc1)c1ccccc1`, for which the AC50 is 8.96 µM (active). As for `CCC(=C(c1ccc(O)cc1)c1ccc(OCCN(C)C)cc1)c1ccccc1`, the AC50 was 5.49 µM (active). `Oc1cccc(O)c1`: the molecule was called inactive.

On to `NC(=O)N1C(=O)C(C(=O)c2cc(Cl)cs2)c2cc(F)c(Cl)cc21` (stereo not given), for which the outcome was inactive. For `CCCCCCCCCCCCc1ccccc1S(=O)(=O)O`, the AC50 is 7.69 µM (active). In the case of `O=[N+]([O-])c1ccc(O)cc1`, the molecule was classed as inactive. Take `CC(=O)NC1(c2cccc(F)c2)CCN(CC[C@@]2(c3ccc(Cl)c(Cl)c3)CN(c3ccccc3)C(=O)CO2)CC1`: the AC50 was 20.8 µM (active). `CCN(CC)CCNc1ccc(CNC=O)c2sc3ccc(OC)cc3c(=O)c12`: the result was inactive.

The AC50 is the concentration giving half of the maximal activity seen.
